HTT aggregate – reduces HttQ103-GFP aggregates in PC12 cells. PC12 HttQ103-GFP aggregates, Acumen cytometry, 40 h. Potency, µM (highest dose often 46.1 µM), for the others: at the highest dose activity change, negative = inhibition, usual class: inhibitors. 220,000 tested, 1.1% active; further: potency means the concentration at half of the fitted maximal effect; on the % scale 0 is the no-effect control and ±100 the full control effect; nearly all actives have a fitted effect of over 60% in size
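Using laser scanning cytometry, GFP-positive aggregates were counted after lysis of PC12 cells induced with 100 nM tebufenozide to express HTT exon 1 Q103–GFP. Compounds were tested in titration.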
PNC assembly inh – perinucleolar compartment assembly inhibition. activity change (PNC), negative = inhibition, % at 10 µM. 140,000 tested, 3.1% active. PC3M PTB-GFP, PNC prevalence imaging, 16 h; stronger effect = lower value;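 active means readout at or below -70, meaning at least 70% loss of cells showing the perinucleolar compartment, a nuclear body marking cancer cells; inconclusive means readout between -30 and a set limit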;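 further: plate controls were DMSO wells for no effect and camptothecin positive control wells for full effect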
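PC3M cells stably expressing PTB-GFP, 750–1000 cells/well, treated 16 h at 37 °C with compound (23 nl of library stock), in duplicate. After paraformaldehyde fixation and Hoechst stain, imaged at 20x; PNC prevalence scored by image analysis.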
IMPase Li cell – cell-permeable IMPase inhibitors with lithium potentiation | 210,000 tested, 0.35% active | CHO-M1 cells, IP1 TR-FRET (IP-One), carbachol + lithium | Potency, µM (top dose mostly 59.4 µM), for inactives: at the highest dose activity, negative = IMPase inhibition, actives largely listed as inhibitors | AID 1457;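 further: IP1 builds up when IMPase is blocked and the TR-FRET signal falls; potency means the concentration at half of the fitted maximal effect; plate controls were basal vehicle for no effect and high inhibitor control for full effect; nearly all actives have a fitted effect of over 50% in size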
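Steps: plate 2000 CHO-M1 cells per well and culture 16–30 h; add compound and lithium; incubate 30 min, 37C; add d2-IP1 tracer and Eu cryptate anti-IP1 antibody in lysis buffer; read after 10 min at room temperature.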
NPSR antag – blocks cAMP signaling of the human neuropeptide S receptor | Q6W5P4 | CHO-NPSR cells, cAMP TR-FRET, antagonist mode | Potency, µM (titrated, usually from 38.3 µM), for the others: top-dose activity change, negative = inhibition, hits mostly inhibitors | 220,000 tested, 1% active; further: potency means the concentration at half of the fitted maximal effect; on the % scale 0 is the no-effect control and ±100 the full control effect; nearly all actives have a fitted effect of over 50% in size
HTT ATP protect – protects HTT-Q103 PC12 cells, measured by ATP | PC12 HTT-Q103 induced, cytoprotection, ATP luminescence, 40 h | Potency, µM (top dose mostly 56.4 µM), without a hit: cytoprotection (ATP increase), actives largely listed as activators | 230,000 tested, 0.14% active | AID 1471; further: potency means the concentration at half of the fitted maximal effect; % of control where 0% means no effect; nearly all actives have a fitted effect of over 45% in size
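Compounds added alongside 100 nM tebufenozide, which induces toxic Q103 huntingtin exon 1-GFP in stable PC12 cells; surviving cells quantified by luminescent ATP measurement. Medium: phenol red-free DMEM, 5% equine and 5% calf serum.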
IMPase inh – membrane-permeable compound that blocks inositol monophosphatase. P97697. CHO-M1 cells, IP1 accumulation, HTRF TR-FRET ratio. inhibition (IP1 accumulation), % at 46.1 µM. 120,000 tested, under 10 active. AID 901; active means well fitted curve in the direction sought with a large enough effect in the signal ratio, not every such curve was filed as active; inconclusive means small, poorly fitted or top-dose-only effect, or a change in a side signal; inactive means no such curve, though single readings can be large or run the other way; the % refers to the signal ratio;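 further: cells stimulated with carbachol in lithium chloride buffer; plate controls were DMSO basal wells for no effect and reference inhibitor wells for full effect; higher means more IMPase inhibition seen as more IP1 and lower FRET ratio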
Target sequence (P97697 whole entry, looked up): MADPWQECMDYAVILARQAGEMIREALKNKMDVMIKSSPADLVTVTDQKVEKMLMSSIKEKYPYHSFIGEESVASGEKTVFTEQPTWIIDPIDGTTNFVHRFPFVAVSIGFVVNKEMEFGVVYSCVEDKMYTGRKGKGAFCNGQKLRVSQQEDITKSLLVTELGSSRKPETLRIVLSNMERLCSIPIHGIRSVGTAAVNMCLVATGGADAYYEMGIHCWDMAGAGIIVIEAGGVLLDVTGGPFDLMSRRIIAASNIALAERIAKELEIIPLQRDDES
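Measured: the HTRF emission ratio (665/620 nm) plus the 620 nm donor channel, each fitted to the Hill equation to give AC50. Cells were CHO-M1 given compounds up to 46 uM and a 30 min carbachol stimulation at 37C.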
* hit, by the source's call; u = inconclusive; x = no result shown; [ ] = remark or other dose. Rows were chosen to be rich in hits. Some 3.4% of all compounds tested hit in one or more screens of this group. Unless noted, the call rests on the fitted dose curve; in most records, active means well fitted curve in the direction sought with a large enough effect; inconclusive means small, poorly fitted or top-dose-only effect, or another doubt; inactive means no such curve, though single readings can be large; an effect the other way counts as inactive or inconclusive.

SMILES	HTT aggregate	PNC assembly inh	IMPase Li cell	NPSR antag	HTT ATP protect	IMPase inh
C=CCNC(=O)/C(=C/c1cccc([N+](=O)[O-])c1)NC(=O)c1ccco1	-8%[9.22 µM]	x	6%	9%	-9%[10 µM]	x
O=C(NC(=S)N1CCCc2ccccc21)c1ccc(Cl)cc1	-3%	-107*	13%	-14%	x	x
NC(=O)C1CCN(Cc2nc3cc(C(F)(F)F)ccc3c(=O)[nH]2)CC1	-2%[9.22 µM]	x	x	1%	0%[10 µM]	x
COc1ccccc1C[C@@H](Cc1nc2ccccc2[nH]1)c1nc2ccccc2[nH]1	x	x	x	x	2%	x
CC(=O)[C@]1(O)Cc2c(O)c3c(c(O)c2[C@@H](O[C@H]2C[C@H](N)[C@H](O)[C@H](C)O2)C1)C(=O)c1ccccc1C3=O	0.63µM*	x	42%	-9%[46.1 µM]	-97%	x
O=C(O)c1cc(-c2ccc(/C=C3/SC(=S)N(Cc4ccccc4)C3=O)o2)ccc1Cl	-2%	x	5%	10µM*	24%	x
CCc1c(C(=O)NC2CCCC2)csc1C	33%	-99*	3%	-6%[46.1 µM]	44%[10 µM]	-6
COC(=O)Cn1nnc2c(cnn2-c2ccccc2)c1=O	6%[9.22 µM]	x	1%	0%	-1%[10 µM]	x
O=C(/C=C/c1cnc2ccccc2n1)NC12CC3CC(CC(C3)C1)C2	-5%	-17	7%	-28%[46.1 µM]	-6%[10 µM]	9
Nc1nc(Nc2ccccc2)nc2c1ncn2[C@@H]1O[C@@H](CO)[C@H](O)[C@@H]1O	x	x	x	x	-10%[1.9 µM]	2
Cc1cc(C)n(-c2cccc3cccnc23)n1	7%	u	9%[38.3 µM]	-6%[46.1 µM]	1%	12
O=C(CN1C(=O)CCC1=O)c1ccc(-c2ccccc2)cc1	4%	-82*	-10%	17%	24%[10 µM]	x
COC(=O)c1sccc1NC(=O)C1CCCCC1C(=O)O (stereo not drawn)	u	x	x	14%	3%	x
COCc1ccc([C@@H]2C[C@H]3CN(Cc4ccccc4C)C(=O)[C@]34CCCN24)o1	4.5µM*	x	24%	34%	-147%	x
Cc1ccc(-c2cc(C(F)F)n3ncc(C(=O)N4CCc5ccccc5C4)c3n2)cc1	4%[9.22 µM]	x	4%	19%	20%[10 µM]	x
Cc1ccc(-n2nnnc2SCn2nnc3ccccc3c2=O)c(C)c1	8.9µM*	-19	5%[38.3 µM]	u	-69%	23
C(=N\Nc1nc(Nc2ccccc2)nc(Nc2ccccc2)n1)/c1cccnc1	4.5µM*	x	20%	u	-9%[10 µM]	x
FC(F)(F)c1nnc2c(Sc3ccccc3)nc3ccccc3n12	0%	-20	-24%	-7%[46.1 µM]	20%[10 µM]	-11
CN(C)S(=O)(=O)c1ccc(Cl)c(NC(=O)COC(=O)/C=C/c2ccco2)c1	6%	x	1%	-5%	-11%	x
Cc1ccc(C2(C)NC(=O)N(CC(=O)Nc3cccnc3Cl)C2=O)cc1 (stereo not drawn)	3%	x	u	15%	-19%	x
CCOC(=O)N1CCC(N2C(=O)c3ccc(C(=O)NCc4ccco4)cc3C2=O)CC1	5%	-119*	20%	-17%	-8%	5
NC[C@@H]1O[C@@H](O[C@H]2[C@H](O)[C@H](O[C@@H]3O[C@H](CO)[C@@H](O)[C@H](N)[C@@H]3O)[C@@H](N)C[C@H]2N)[C@H](N)C[C@@H]1O	-3%[20.6 µM]	x	8%	x	-13%[40.3 µM]	-4[20.6 µM]
N/C(=N\NS(=O)(=O)c1ccccc1C(F)(F)F)c1ccccn1	3%[9.22 µM]	x	x	-23%	3%[10 µM]	x
N#CC(C#N)=NNc1ccc(S(=O)(=O)N2CCCCC2)cc1	20µM*	u	14%	-40%	1%[10 µM]	x
CCCCCNC(=O)c1c[nH]c2ccc(S(=O)(=O)N3CCC4(CC3)OCCO4)cc2c1=O	6%	-113*	-1%	-7%	x	x
O=C(CSc1nc(-c2cccc(F)c2)[nH]c1-c1ccccc1)Nc1ccc2c(c1)OCCO2	x	x	x	x	x	15
Cc1cc(C)c(Nc2cc(S(=O)(=O)O)c(N)c3c2C(=O)c2ccccc2C3=O)c(C)c1	21%	1	81%	5µM*	25%[10 µM]	u
COc1ccc(NC(=O)/C=C/c2ccccc2)c([N+](=O)[O-])c1	2%	-82*	-6%	7%	-3%[10 µM]	x

Screening results deposited in PubChem BioAssay by National Center for Advancing Translational Sciences (NCATS).
